PubChem BioAssay AID432 (Sanford-Burnham Center for Chemical Genomics, 2006)
Hit rate of the full screen: of about 64,000 compounds, about 15 (0.02%) were called active. The rule behind the calls is not given here. Only a sample is shown. Entries with a potency or affinity are not part of this list.

biological target: Bcl-2-related protein A1 (Mus musculus) (UniProt Q07440); assay: Bfl-1 inhibitors, primary screen, biochemical, fluorescence polarization, FITC-Bid, mouse (AID 432); settings: FITC-Bid BH3 peptide fluorescence polarization displacement; at 20 µM; hits give high values
Sequence (Q07440 whole entry, looked up): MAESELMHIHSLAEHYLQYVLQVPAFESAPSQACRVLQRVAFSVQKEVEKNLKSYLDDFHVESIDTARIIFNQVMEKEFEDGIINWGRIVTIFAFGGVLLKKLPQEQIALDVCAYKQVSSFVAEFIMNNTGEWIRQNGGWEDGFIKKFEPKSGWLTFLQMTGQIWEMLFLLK

SMILES | displacement
COC(=O)C(C)n1cnc2c(cnn2-c2ccc(Cl)cc2)c1=O (stereo not drawn) | 1.6% (inactive)
CCCCCNC(=O)C(C#N)c1nc2ccccc2nc1N1CCCC1 (stereo not drawn) | 34.3% (inactive)
Cn1c(SCc2ccccc2Cl)nnc1-c1cnccn1 | -5.3% (inactive)
COc1ccccc1OC(=O)c1ccc(SC)cc1OC | -2.3% (inactive)
Cc1cc(OCC(=O)Nc2cc(-c3nn4c(C)nnc4s3)ccc2C)ccc1Cl | 10% (inactive)
O=C1c2ccccc2C(Nc2ccc(S(=O)(=O)N3CCOCC3)cc2)N1c1cccnc1 (stereo not drawn) | 8.2% (inactive)
N#CC1=C(N)OC2=C(C(=O)CCC2)C1c1ccsc1 (stereo not drawn) | -2.3% (inactive)
Cc1csc2ncc(C(=O)Nc3cccc(C(F)(F)F)c3)c(=O)n12 | -2% (inactive)
Cc1ccc(-n2cccc2C(=S)N=P(N(C)C)(N(C)C)N(C)C)cc1 | 22.3% (inactive)
Cc1ccccc1OCC(=O)NCCN(C)C | -12% (inactive)
CCCN1Cc2cccc(C(=O)Nc3ccc4c(c3)OCO4)c2C1=O | -7.1% (inactive)
COc1ccc(CCNC(=O)CSc2nnc(Cn3c(=O)sc4ccccc43)n2C)cc1OC | 4.6% (inactive)
O=C(c1ccc(Br)o1)N(Cc1ccccc1)c1ccccn1 | -6.6% (inactive)
Cn1c(=O)[nH]c(=O)c2c1nc(N1CCN(c3ccccc3)CC1)n2CCSc1ncccn1 | 4.5% (inactive)
Fc1ccc(-c2nnc3ccc(N4CCCC4)nn23)cc1 | -8.2% (inactive)
FC(F)(F)c1cccc(N2CCN(c3ccc4nnc(-c5ccccc5)n4n3)CC2)c1 | 0.4% (inactive)
COc1ccc2cnn(CCOc3ccccc3)c(=O)c2c1OC | -3.4% (inactive)
CCCn1c(SCC(=O)NCc2ccco2)nc2c1c(=O)n(C)c(=O)n2C | -5.1% (inactive)
CCOC(=O)C(NC(C)=O)(Nc1ccc(S(=O)(=O)Nc2onc(C)c2C)cc1)C(F)(F)F (stereo not drawn) | -2.1% (inactive)
Cc1ccc(Nc2nc(C)cc(C)n2)c(Br)c1 | -3.3% (inactive)
CC(C)(C)NC(=O)NC(=O)COC(=O)C1CC(=O)N(Cc2ccccc2)C1 (stereo not drawn) | -5.1% (inactive)

SMILES | displacement
CCCCCOc1ccc(/C=c2\sc3ncnn3c2=O)cc1 | -9% (inactive)
Cc1csc(NC(=O)CSc2nnc(-c3ccco3)n2C)n1 | -7.7% (inactive)
COC(=O)c1[nH]c2ccc(C)cc2c1NC(=O)CN1CCCCC1C (stereo not drawn) | -1.2% (inactive)
COc1ccccc1CNc1ncnc2c1cnn2-c1ccccc1 | -2.9% (inactive)
CN(C(=O)COC(=O)COc1ccccc1F)C1CCS(=O)(=O)C1 (stereo not drawn) | -1.5% (inactive)
C=CCn1c(C)cc(C(=O)CSc2nnc(NCc3ccccc3)s2)c1C | 3.3% (inactive)
CCOc1ccccc1C(=O)NCc1ccc2c(c1)OCO2 | 2.9% (inactive)
COc1ccc(NC(=O)C23CCC(C)(C(=O)C2)C3(C)C)cc1 (stereo not drawn) | -1.2% (inactive)
COC(=O)c1cn(C(=O)OC)c2ccccc12 | -6.7% (inactive)
Oc1ccc(C=Nc2cccc3ncccc23)c(O)c1 | 4.8% (inactive)
Nc1ccc2ncccc2c1 | -3.5% (inactive)
COc1cccc(OC)c1-c1nn2c(-c3ccccc3Cl)nnc2s1 | -6.5% (inactive)
CCOc1ccc(-c2nnc3sc(-c4c(OC)cccc4OC)nn23)cc1 | 7.5% (inactive)
COc1ccc(-c2nnc3sc(-c4ccccc4OC)nn23)cc1 | 0.2% (inactive)
COc1cccc(OC)c1-c1nn2c(-c3ccco3)nnc2s1 | -0.8% (inactive)
CSc1nnc(-c2ccccc2)n1C | -1.8% (inactive)
CCC(=O)N1CCc2cc(S(=O)(=O)CCC(=O)NCc3cccs3)ccc21 | 3.1% (inactive)
CC(=O)Nc1ccc(NCC(O)COc2ccccc2)cc1 (stereo not drawn) | 9.6% (inactive)
CC(=O)N1CCc2cc(S(=O)(=O)NCCC(=O)N3CCN(c4ccccn4)CC3)ccc21 | 0.4% (inactive)
Cc1cc(=O)n2ncnc2n1COCCO | -8.2% (inactive)
CCOC(=O)c1cnn2c(C)cc(-c3ccc(F)cc3)nc12 | -7.8% (inactive)

SMILES | displacement
CCOC(=O)CCS(=O)(=O)c1nc(-c2ccccc2)cc(C(F)(F)F)n1 | 37.1% (inactive)
COCC(C)NC(=O)CCS(=O)(=O)c1nc(-c2ccc(OC)cc2)cc(C(F)(F)F)n1 (stereo not drawn) | 6.4% (inactive)
Cc1cc(NC(=O)CCS(=O)(=O)c2nc(-c3ccccc3)cc(C(F)(F)F)n2)no1 | -3% (inactive)
CCC(=O)N1c2ccccc2-c2nnc(SC)nc2OC1c1ccc(OC)c(OC)c1 (stereo not drawn) | 0.1% (inactive)
COc1cc(OC)c(C2Oc3nc(SC)nnc3-c3ccccc3N2C(C)=O)cc1OC (stereo not drawn) | 3.4% (inactive)
CC(=O)NC1C(=O)N=C(SCC(=O)NCc2ccccc2)NC1=O (stereo not drawn) | 1.1% (inactive)
O=c1n(-c2ccccc2)c(=O)n(Cc2ccccn2)n1Cc1ccccn1 | -5.3% (inactive)
Cc1nc2ccc(S(=O)(=O)Nc3ccccc3C)cc2s1 | -3.4% (inactive)
COc1ccc(C(C)=O)c2c(O)cccc12 | -0.9% (inactive)
COc1ccc2c3c(cccc13)OCC2=O | 12.2% (inactive)
CCn1c(N)c(C(=O)NC)sc1=S | -2% (inactive)
Cc1ccc(-c2nnc(COc3cccc(-n4cnnn4)c3)o2)cc1 | -4.7% (inactive)
C=CCn1cc(C(=O)NCCOC)c(=O)c2cc(S(=O)(=O)N(CC)CC)ccc21 | 1.1% (inactive)
O=C(NC1CCCCNC1=O)c1ccc(Cl)cc1 (stereo not drawn) | -4% (inactive)
CC1(C)CC(=O)C(C=NCCN2CCN(C(=O)CC3CCCC3)CC2)=C(O)C1 | -1.8% (inactive)
O=C1CSC(c2cn(-c3ccccc3)nc2-c2cc3ccccc3oc2=O)N1Cc1ccco1 (stereo not drawn) | -5.3% (inactive)
COc1ccc(S(=O)(=O)N[C@@H](CC(C)C)C(=O)O)cc1 | -6% (inactive)
Cc1nc2c(c(=O)n1Cc1ccccc1Cl)c1nc3ccccc3nc1n2Cc1ccco1 | -10.7% (inactive)
N#Cc1c(NC(=O)CSc2nc(-c3ccco3)cc(C(F)(F)F)n2)sc2c1CCCC2 | -0.1% (inactive)
COc1ccc(C(=O)N2CCN(c3nnnn3-c3ccccc3)CC2)cc1OC | 3.7% (inactive)
Cc1cc(Nc2c(C)cccc2C)n2nc(C)nc2n1 | -2.1% (inactive)
